From PubChem BioAssay
IL-1B inflam inh: blocks inflammasome-driven IL-1 beta release; activity change, % at 57.5 µM; THP-1 LPS/ATP IL-1B secretion, AlphaLISA, 16 h; active compounds read low; AID 743279; 360,000 compounds, 4.7% hits; in the data active means activity change below about -50%; inconclusive means mostly about -30% to -49%; further: on the % scale 0 is the no-effect control and ±100 the full control effect
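Secreted IL-1B measured by AlphaLISA bead assay after 16 h compound exposure of THP-1 cells; compounds (final up to 57.5 uM) added 1 h before LPS (250 ng/mL) and ATP (1.25 mM) stimulation; lower signal means less secretion.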
D3 ag: D3 dopamine receptor (human) agonism | max activation, % | P35462 | 410,000 compounds, 0.58% hits | D3R DiscoveRx beta-arrestin cells, luminescence, 90 min | AID 652048; in the data active means max activation above about 30%; further: 0% is about no effect
Target sequence (P35462 whole entry, looked up): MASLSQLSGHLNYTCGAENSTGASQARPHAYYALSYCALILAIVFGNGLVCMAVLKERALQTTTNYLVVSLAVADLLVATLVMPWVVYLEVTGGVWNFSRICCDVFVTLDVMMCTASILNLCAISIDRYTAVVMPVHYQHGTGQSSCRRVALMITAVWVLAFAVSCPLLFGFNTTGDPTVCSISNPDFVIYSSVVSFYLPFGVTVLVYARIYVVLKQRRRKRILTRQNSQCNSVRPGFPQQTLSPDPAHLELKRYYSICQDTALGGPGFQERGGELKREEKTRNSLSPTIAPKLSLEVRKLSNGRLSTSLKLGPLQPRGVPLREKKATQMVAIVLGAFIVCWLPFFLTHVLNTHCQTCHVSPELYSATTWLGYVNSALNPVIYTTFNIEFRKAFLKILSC
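Cells at 1500/well, incubated overnight, then treated with pinned compounds (dopamine as control) for 90 min at 37 degrees C. DiscoveRx reagent added for 30 - 60 minutes at room temperature; luminescence read.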
D3 antag: D3 dopamine receptor (human) antagonism; 360,000 compounds, 2.5% hits; max response, negative = inhibition, %; AID 652054; P35462; D3R cells, DiscoveRx beta-arrestin luminescence, antagonist mode; active compounds read low; in the data active means max response below about -50%; inconclusive means no clear call, values can overlap the other calls; further: on the % scale 0 is the no-effect control and ±100 the full control effect
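Cells expressing the human receptor were seeded at 1500 cells/well, incubated overnight at 37 degrees C in 5% CO2, then exposed to library compounds with dopamine controls for 90 minutes at 37 degrees C before luminescent detection.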
ClpP mod: qHTS Assay for Activators of ClpP | 340,000 compounds, 1.9% hits | ATP-dependent Clp protease proteolytic subunit (Bacillus subtilis (strain 168)), P80244 | purified B. subtilis ClpP, FRET peptide cleavage, 20 min | Potency, µM (top dose mostly 57.5 µM), without a hit: at the top dose activity change, negative = active; active means well fitted falling curve with a large enough effect; inconclusive means small, poorly fitted or top-dose-only effect; inactive means no such curve, though single readings can be large or run the other way; further: potency means the concentration at half of the fitted maximal effect; the source files actives as falling curves though it sought activators and does not explain the sign; nearly all actives have a fitted effect of over 65% in size
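ClpP 10 microg/mL final, pH 8 Tris/KCl buffer with BSA, glycerol, Tween-20; compound pinned in; FRET-FV substrate; RT 20 min; Ex320/Em430; ΔFRET vs ADEP 5.8 microM, DMSO, no enzyme.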
DT40 TDP1 CPT: DT40-hTDP1 cell growth loss with CPT | Potency, µM (titrated, usually from 46.2 µM), inactives show at the highest dose activity change, negative = growth inhibition, usual class: inhibitors | 420,000 compounds, 12% hits | chicken DT40 Tdp1-/-;hTDP1 cells + 20 nM CPT, ATP luminescence, 48 h; further: potency means the concentration at half of the fitted maximal effect; on the % scale 0 is the no-effect control and ±100 the full control effect; nearly all actives have a fitted effect of over 55% in size
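Chicken DT40 Tdp1-/- cells stably complemented with human TDP1 were seeded at 400 cells/well in medium containing 20 nM camptothecin, exposed to pin-transferred compounds, and grown at 37 °C for at least 48 hr. Viability was read as ATP luminescence.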
TDP1 cell noCPT: qHTS for Inhibitors of human tyrosyl-DNA phosphodiesterase 1 (TDP1): qHTS in cells in absence of CPT | DT40 Tdp1-/- hTDP1 cells, no CPT, ATP luminescence, 48 h | Potency, µM (series often up to 46.2 µM), for the others: at the top dose activity change, negative = growth inhibition, actives largely listed as inhibitors | 420,000 compounds, 15% hits; further: potency means the concentration at half of the fitted maximal effect; on the % scale 0 is the no-effect control and ±100 the full control effect; nearly all actives have a fitted effect of over 55% in size
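Stably hTDP1-transfected Tdp1-null chicken DT40 cells were treated with library compounds minus camptothecin and grown for at least 48 hr at 37 °C, after which cellular ATP was quantified by luminescence.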
Starred values were filed as active, the others as inactive; u = inconclusive; x = no result given; ! = a repeat was not active. Shown are actives, neighbours in structure and some others; about 21% of the full set was active somewhere. Unless noted, the call rests on the fitted dose curve; in most records, active means well fitted inhibition curve with a large enough effect; inconclusive means small, poorly fitted or top-dose-only effect; inactive means flat fitted curve, though single readings scatter.

SMILES	IL-1B inflam inh	D3 ag	D3 antag	ClpP mod	DT40 TDP1 CPT	TDP1 cell noCPT
O=C(CCCN1C(=O)c2ccccc2C1=O)N1CCN(c2ccccn2)CC1	-0.2	-1.1	-22.8	4.9%	0.1%	u
O=S(=O)(Nc1nc2ccccc2nc1NCC1CCCO1)c1cccc(Cl)c1 (stereo unspecified)	32.5	0.4	3.5	x	u	16.4µM*
c1ccc(Nc2nc(NCc3ccco3)nc3nccnc23)cc1	x	x	x	-0.7%	-2.7%	-25.6%
COc1ccc(CN2CCCC(C(=O)N3CCCC3)C2)c(OC)c1 (stereo unspecified)	21.6	-15.2	-9.7	x	1.4%	0.7%
CCCC(=O)O[C@]1(C(=O)COC(C)=O)CC[C@H]2[C@@H]3C[C@H](F)C4=CC(=O)C=C[C@]4(C)[C@@]3(F)[C@@H](O)C[C@@]21C	-75.3*	2.2	9.5	2.1%	23.7µM*!	u
COc1ccc(/C(C)=N/N=C(N)N)c(O)c1	0.5	-10.3	-5.0	x	-16.1%	-21.4%
CCN(CC)C(=O)c1sc2c(c1C)c(=O)n(-c1ccc(C)c(C)c1)c(=O)n2CC(=O)Nc1ccc(F)cc1	x	-15.4	x	1.3%	-26.7%	u
COc1ccccc1Oc1ccc(S(=O)(=O)NCc2ccccn2)cc1	-4.0	15.2	-78.9*	0.1%	u	14.1µM*
Cc1ncc(CO)c(/C=N/NC(=S)Nc2ccc(F)cc2)c1O	50.0	3.1	12.4	-13.0%	16.4µM*	10.3µM*
CCOc1ccc(NC(C(=O)Nc2cccc(C(C)=O)c2)c2ccccc2)cc1 (stereo unspecified)	0.0	-10.9	-10.8	4.2%	14.6µM*	14.6µM*
CC(=O)Nc1ccc(NC(=O)C2Cc3c(-c4ccco4)ccnc3O2)cc1 (stereo unspecified)	-17.9	-8.4	-61.0*	-3.4%	u	-28.3%
CN(c1ccc(C(=O)Nc2cccnc2)cc1)S(C)(=O)=O	9.0	-9.5	u	28.2µM*	8.2%	-18.5%
CCN(CC)c1ccc(C(=O)NNC(=O)CN2C(=O)NC3(CCCCC3)C2=O)cc1	8.3	4.1	-1.3	-6.3%	-1.2%	-0.2%
C/C(=N\NC(=S)Nc1cccc(C)c1)c1cc2ccccc2o1	4.9	1.6	-4.8	x	u	u
O=C(NCCSc1ccc(Cl)cc1)c1ccco1	0.0	2.5	-8.6	0.2%	-2.3%	-12.5%
CCN(CC)CCn1nc2c3c(cccc3c1=O)-c1ccccc1-2	-98.9*	-9.8	-13.7	-12.6%	0.517µM*	0.0164µM*
O=C(C[C@@H]1C/C=C\C[C@@H](NC(=O)OCC2c3ccccc3-c3ccccc32)C(=O)OCCNC1=O)N[C@@H](CO)Cc1ccccc1	23.7	15.4	26.4	1.6%	9.2µM*	8.2µM*
CC(C)(C)c1ccc(-c2c(C#N)c(N)nc3c2CCCC3)s1	14.1	2.1	8.1	31.6µM*	u	-30.3%
COc1ccc(CC(=O)N2CCN(S(=O)(=O)c3ccc(Cl)s3)CC2)cc1	17.3	-1.1	-0.8	-1.7%	-20.0%	u
CC(=O)Nc1nonc1-c1nnc(SCC(=O)Nc2ccc(F)cc2F)n1-c1ccccc1	x	6.3	x	0.6%	u	u
Cc1sc(NC(=O)Cn2[nH]c(=O)c3ccccc3c2=O)nc1-c1ccccc1	-3.0	3.4	-16.4	-5.4%	u	u
COC(=O)c1nnn(CC(=O)Nc2c(C)cccc2C)c1N	x	5.6	x	-2.0%	-1.2%	15.3%
O/N=C(/C[n+]1csc2ccccc21)c1ccccc1	x	x	x	2.0%	1.12µM*	1.12µM*
O=C(Nc1cccc(-c2csc(Nc3ccccc3)n2)c1)c1cc([N+](=O)[O-])cc(C(F)(F)F)c1	-22.0	-4.3	47.9	1.0%	u	u
O=C(COc1ccc(Br)cc1)c1ccc2c(c1)CCCC2	-27.4	-15.7	-6.9	-1.9%	u	23.1µM*
